Test results reported in PubChem BioAssay (NCATS).
Results filed as inconclusive are left out. Entries that show only a call come without a potency. Unmarked numbers belong to inactive results. Active and inactive are the calls of the source. The call rests on the fitted dose curve; in most records, active means well fitted curve in the direction sought with a large enough effect; inconclusive means small, poorly fitted or top-dose-only effect, or another doubt; inactive means no such curve, though single readings can be large; an effect the other way counts as inactive or inconclusive. Square brackets hold non-standard residues; d marks the D form. Peptide text beside a SMILES is read from it. * marks the point of attachment. Dolaproine = CO[C@@H]([C@@H]1CCCN1)[C@@H](C)C(=O)O; Dil = CC[C@H](C)[C@H](NC)[C@@H](CC(=O)O)OC; Doe = c1ccc(C[C@H](N*)c2nccs2)cc1; Aib = CC(C)(N)C(=O)O

Legend:
[1] = target: Aldehyde dehydrogenase, mitochondrial (Homo sapiens) (UniProt P05091); experiment: qHTS for Inhibitors of the Aldehyde Dehydrogenase Family (ALDH2) Primary screen (AID 2061308); further: nearly all actives have a fitted effect of over 55% in size
[2] = target: Retinaldehyde dehydrogenase 3 (Homo sapiens) (UniProt P47895); experiment: qHTS for Inhibitors of the Aldehyde Dehydrogenase Family (ALDH1A3) Validation screen (AID 2061312); further: nearly all actives have a fitted effect of over 45% in size
[3] = target: Retinaldehyde dehydrogenase 3 (Homo sapiens) (UniProt P47895); experiment: qHTS for Inhibitors of the Aldehyde Dehydrogenase Family (ALDH1A3) Primary screen (AID 2061315)
[4] = BET inhibitor-based combinations targeting novel dependencies in MECOM-rearranged (r) AML: MV-4-11 cell line (AID 2202233); further: nearly all actives have a fitted effect of over 45% in size; further: potency means the concentration at half of the fitted maximal effect
Summary of the method: (§1)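 Cells at 500/well were exposed for 48 hr to MIPE v5.0 drugs as 11-point dose curves. Viability was read by CellTiter-Glo luminescence and normalized to DMSO and empty-well controls. Activity was expressed as AUC and per-cell-line Z-AUC.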

[5] = qHTS for Inhibitors of the Aldehyde Dehydrogenase Family (ALDH1A2, ALDH1A3, ALDH2, ALDH3A1) (AID 2061307); further: nearly all actives have a fitted effect of over 50% in size; on potency: test system not described further here; potency means the concentration at half of the fitted maximal effect
[6] = target: Aldehyde dehydrogenase 1A1 (Homo sapiens) (UniProt P00352); experiment: qHTS for Inhibitors of the Aldehyde Dehydrogenase Family (ALDH1A1) Confirmatory screens (AID 2061316); further: nearly all actives have a fitted effect of over 65% in size; further: potency means the concentration at half of the fitted maximal effect
[7] = target: Retinaldehyde dehydrogenase 3 (Homo sapiens) (UniProt P47895); experiment: qHTS for Inhibitors of the Aldehyde Dehydrogenase Family (ALDH1A3) Confirmatory screens (AID 2061311); further: nearly all actives have a fitted effect of over 60% in size; further: potency means the concentration at half of the fitted maximal effect
[8] = target: Retinal dehydrogenase 2 (Homo sapiens) (UniProt O94788); experiment: qHTS for Inhibitors of the Aldehyde Dehydrogenase Family (ALDH1A2) Confirmation screens (AID 2061314); further: nearly all actives have a fitted effect of over 65% in size; further: potency means the concentration at half of the fitted maximal effect
[9] = BET inhibitor-based combinations targeting novel dependencies in MECOM-rearranged (r) AML: SET-2 cell line (AID 2202231); conditions: SET-2 AML cells viability, CellTiter-Glo luminescence, 48 h; viability: active compounds read low, concentration not given here; further: nearly all actives have a fitted effect of over 35% in size; further: potency means the concentration at half of the fitted maximal effect
Summary of the method: (§2)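 AML cell lines seeded at 500 cells/well, treated with 11-point dose curves for 48 h. Viability by CellTiter-Glo luminescence, normalised to DMSO and empty wells; activity expressed as AUC and per-cell-line Z-transformed AUC.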

[10] = BET inhibitor-based combinations targeting novel dependencies in MECOM-rearranged (r) AML: OCI-AML3 cell line (AID 2202232); conditions: Potency: OCI-AML3 viability; further: nearly all actives have a fitted effect of over 35% in size; further: potency means the concentration at half of the fitted maximal effect
Summary of the method: as §2

[11] = BET inhibitor-based combinations targeting novel dependencies in MECOM-rearranged (r) AML: HNT-34 cell line (AID 2202234); further: nearly all actives have a fitted effect of over 35% in size; further: potency means the concentration at half of the fitted maximal effect
Summary of the method: as §1

[12] = BET inhibitor-based combinations targeting novel dependencies in MECOM-rearranged (r) AML: AML-191 cell line (AID 2202236; further: nearly all actives have a fitted effect of over 35% in size; further: potency means the concentration at half of the fitted maximal effect)
Summary of the method: as §2

[13] = BET inhibitor-based combinations targeting novel dependencies in MECOM-rearranged (r) AML: AML-194 cell line (AID 2202237; further: nearly all actives have a fitted effect of over 40% in size)
Summary of the method: as §2

[14] = BET inhibitor-based combinations targeting novel dependencies in MECOM-rearranged (r) AML: UCSD-AML1 cell line (AID 2202235); further: series mostly up to about 46 µM; nearly all actives have a fitted effect of over 40% in size
Summary of the method: as §1

For Cc1c(C(=O)Nc2cccc(C(F)(F)F)c2)cc(-c2ccccc2)n1CCCN1CCOCC1, the Potency [1] was “inactive”, the Potency [2] was “inactive” and the Potency [3] was “inactive”. For the same molecule, the Potency [4] was 20.9 µM (active).

With COC1CC(O[C@H]2CC[C@]3(C)C4CC[C@]5(C)[C@@H](C6=CC(=O)OC6)[C@@H](OC(C)=O)C[C@]5(O)C4CC[C@@H]3C2)OC(C)C1O[C@@H]1O[C@H](CO)[C@@H](O)[C@H](O)[C@H]1O (stereo partly specified) the Potency [1] was “inactive”.

For Cc1sc2c(c1C)C(c1ccc(Cl)cc1)=N[C@@H](CC(=O)Nc1ccc(O)cc1)c1nnc(C)n1-2, the Potency [1] was “inactive” and the Potency [3] was “inactive”.

For Cc1ccccc1C(C(=O)NC1CCCCC1)N(C(=O)Cn1ccnc1C)c1cccc(F)c1 (stereo unspecified), the Potency [1] was “inactive” and the Potency [3] was “inactive”.

With Cc1cc(C)c(OP(=O)(OCc2c(-c3ccccc3)no[n+]2[O-])Oc2c(C)cc(C)cc2C)c(C)c1 the Potency [5] was 12.6 µM (active), the Potency [3] was “inactive” and the Potency [6] was 2.01 µM (active).

In the case of C[C@@H]1C[C@@H](O)[C@]2(O)O[C@@H]3C[C@@]4(C=O)C(CC[C@@H]5C4CC[C@]4(C)[C@@H](C6=CC(=O)OC6)CC[C@]54O)C[C@H]3O[C@@H]2O1 (stereo partly specified), the Potency [1] is reported as “inactive”.

In the case of CC[C@H](C)[C@@H]([C@@H](CC(=O)N1CCC[C@H]1[C@H](OC)[C@@H](C)C(=O)N[C@@H](Cc1ccccc1)c1nccs1)OC)N(C)C(=O)[C@@H](NC(=O)C(C)(C)N)C(C)C (H-[Aib]V[Dil][Dolaproine]-Doe), the Potency [1] is reported as “inactive” and the Potency [3] is reported as “inactive”.

For CCOc1ccc(CCNC(=O)c2cc3ccccc3n2Cc2cccc(C)c2)cc1OCC, the Potency [1] was “inactive” and the Potency [3] was “inactive”.

For O=C(Nc1ncc(Cc2ccc(C(F)(F)F)cc2)s1)c1cnc(-c2ccccc2)o1, the Potency [1] was “inactive” and the Potency [3] was “inactive”.

For Cc1c(P(=S)(c2ccccc2)c2ccccc2)c2ccccc2n1C, the Potency [1] was “inactive” and the Potency [3] was “inactive”.

With Cn1ncnc1COc1nn2c(-c3c(F)cccc3F)nnc2cc1C1CCC1 the Potency [1] was “inactive”, the Potency [2] was “inactive” and the Potency [3] was “inactive”.

For CCCCCn1cc(C(=O)Oc2cccc3cccnc23)c2ccccc21, the Potency [1] was “inactive”, the Potency [2] was “inactive” and the Potency [3] was “inactive”.

In the case of C[C@@H]1O[C@@H](OC2CCC3(C=O)C(CCC4C3CCC3(C)C(C5=CC(=O)OC5)C(O)CC43O)C2)[C@H](O)[C@H](O)[C@H]1O[C@@H]1O[C@H](CO)[C@@H](O)[C@H](O)[C@H]1O (stereo partly specified), the Potency [1] is reported as “inactive”.

For COC1CC(O[C@H]2CC[C@]3(C)C4CC[C@]5(C)[C@@H](C6=CC(=O)OC6)[C@@H](OC(C)=O)C[C@]5(O)C4CC[C@@H]3C2)OC(C)C1O (stereo partly specified), the Potency [1] was “inactive”.

With CCCn1c(C)c(C(=O)c2ccc3ccccc3c2)c2ccccc21 the Potency [5] was “inactive”, the Potency [7] was “inactive” and the Potency [8] was “inactive”. The Potency [6] was “inactive”.

For O=C1CN=C(c2ccccc2Cl)c2cc(Br)ccc2N1, the Potency [1] was “inactive”, the Potency [2] was “inactive” and the Potency [3] was “inactive”.

With N#Cc1nc(-c2cccc3ccccc23)oc1NCc1ccccc1 the Potency [5] was 2.52 µM (active), the Potency [3] was “inactive” and the Potency [6] was 7.12 µM (active).

For COC(=O)c1nc(-c2cccc3ccccc23)oc1OC, the Potency [1] was “inactive” and the Potency [3] was “inactive”.

For CCc1c(C(=O)C(N)=O)c2c(OCC(=O)O)cccc2n1Cc1ccccc1, the Potency [1] was “inactive”, the Potency [2] was “inactive” and the Potency [3] was “inactive”. For the same molecule, the viability [9] was 113%, the Potency [10] was “inactive” and the Potency [4] was “inactive”. The Potency [11] was “inactive”, the Potency [12] was “inactive” and the Potency [13] was “inactive”.

For C[C@H]1O[C@@H](O[C@H]2CC[C@]3(CO)C4CC[C@]5(C)[C@@H](C6=CC(=O)OC6)CC[C@]5(O)[C@@H]4CC[C@H]3C2)[C@H](O)[C@H](O)[C@@H]1O[C@@H]1O[C@H](CO)[C@@H](O)[C@H](O)[C@H]1O (stereo partly specified), the Potency [1] was “inactive”, the Potency [8] was “inactive” and the Potency [3] was “inactive”. The Potency [6] was “inactive”.

With CC(=O)N(C)c1cccc(-c2ccnc3c(C(=O)c4cccs4)cnn23)c1 the Potency [1] was “inactive”, the Potency [2] was “inactive” and the Potency [3] was “inactive”.

For C[C@@H](CN1CCC2(CC1)C(=O)NCN2c1cccc(F)c1)NC(=O)c1ccc(Br)cc1, the Potency [1] was “inactive”, the Potency [2] was “inactive” and the Potency [3] was “inactive”.

In the case of Fc1cc(F)c2c(c1)C1C=CCC1C(c1cccnc1)N2 (stereo unspecified), the Potency [1] is reported as “inactive” and the Potency [3] is reported as “inactive”.

With C/C(=C\c1csc(C)n1)[C@@H]1C[C@@H]2O[C@@H]2CCC[C@H](C)[C@H](O)[C@@H](C)C(=O)C(C)(C)[C@@H](O)CC(=O)O1 the Potency [1] was “inactive”, the Potency [2] was “inactive” and the Potency [3] was “inactive”. For the same molecule, the Potency [9] was 0.0332 µM (active), the Potency [10] was 0.0209 µM (active) and the Potency [4] was 0.0332 µM (active). The Potency [11] was 0.0235 µM (active) and the Potency [12] was 0.0235 µM (active).

In the case of O=[N+]([O-])/C=C/c1ccc2c(c1)OCO2, the Potency [5] is reported as 5.01 µM (active), the Potency [7] is reported as 15.8 µM (active) and the Potency [2] is reported as “inactive”. For the same molecule, the Potency [8] was 35.5 µM (active) and the Potency [6] was 3.57 µM (active).

With O=C(O)C(=O)c1cn(Cc2ccccc2)c2ccc(-c3ccc(OC(F)(F)F)cc3)cc12 the Potency [1] was “inactive”, the Potency [2] was “inactive” and the Potency [3] was “inactive”. The Potency [11] was “inactive”, the Potency [14] was “inactive” and the Potency [12] was “inactive”.

For O=S(=O)(Nc1ccc(-c2ccccc2)cc1)c1ccc(NCc2cccc(Cl)c2O)cc1, the Potency [5] was 25.2 µM (active), the Potency [8] was 25.2 µM (active) and the Potency [3] was “inactive”.

In the case of N#C[C@@H](O[C@@H]1O[C@H](CO[C@@H]2O[C@H](CO)[C@@H](O)[C@H](O)[C@H]2O)[C@@H](O)[C@H](O)[C@H]1O)c1ccccc1, the Potency [1] is reported as “inactive”.

With CC(C)[C@@H](CN1CC[C@@](C)(c2cccc(O)c2)[C@@H](C)C1)NC(=O)[C@H]1Cc2ccc(O)cc2CN1 the Potency [1] was “inactive”, the Potency [2] was “inactive” and the Potency [3] was “inactive”.

In the case of C=C1C(=O)O[C@@H]2[C@H]3C(=C)[C@@H](O)C[C@H]3C(=C)C[C@@H](O)[C@@H]12, the Potency [1] is reported as “inactive”.

With C[C@@H]1C[C@@H](O)[C@]2(O)O[C@@H]3C[C@@]4(C=O)C(CC[C@@H]5C4CC[C@]4(C)[C@@](O)(C6=CC(=O)OC6)CC[C@]54O)C[C@H]3OC2O1 (stereo partly specified) the Potency [1] was “inactive”.

For C=C1[C@@H](C)C2[C@H](Cc3ccccc3)NC(=O)[C@@]23C(/C=C/C[C@H](C)C[C@@](C)(O)/C=C/[C@@H]3OC(C)=O)[C@@H]1O (stereo partly specified), the Potency [1] was “inactive” and the Potency [3] was “inactive”.

With CC1=CC(=O)[C@@H](O)[C@]2(C)C3[C@@H](O)[C@@H]4OC(=O)[C@@H]([C@H]4C)[C@]3(C)C(=O)[C@H](O)[C@@H]12 (stereo partly specified) the Potency [1] was “inactive”.

For C[C@@H](CN1CCC(n2c(=O)[nH]c3cc(Br)ccc32)CC1)NC(=O)[C@@H]1C[C@H]1c1ccccc1, the Potency [1] was “inactive” and the Potency [3] was “inactive”.

For COC1C(O)C(OC2CCC3(C=O)C(CCC4C3CCC3(C)C(C5=CC(=O)OC5)CCC43O)C2)OC(C)C1OC1OC(CO)C(O)C(O)C1O (stereo unspecified), the Potency [1] was “inactive” and the Potency [3] was “inactive”.

With O=C(NCCN1CCC2(CC1)C(=O)NCN2c1cccc(F)c1)c1ccc2ccccc2c1 the Potency [1] was “inactive” and the Potency [3] was “inactive”.

In the case of CCOc1ccc(CCNC(=O)c2ccccc2)cc1OCC, the Potency [1] is reported as “inactive” and the Potency [3] is reported as “inactive”.
